# Results taken from PubChem BioAssay AID485341 (National Center for Advancing Translational Sciences (NCATS), 2010).
# Hit rate of the full screen: of about 330,000 compounds, about 1,700 (0.52%) were called active. A call without a number means that no potency is given here. Calls come from the whole dose curve; as a rule, active = well fitted inhibition curve with a large enough effect; inconclusive = small, poorly fitted or top-dose-only effect; inactive = no such curve, though single readings can be large or run the other way. Many of the other results were omitted from the sample, so actives are more common in it than they were.
# Target: Beta-lactamase (Escherichia coli (strain K12)) (UniProt P00811)
# Experiment: qHTS Inhibitors of AmpC Beta-Lactamase (assay without detergent); note: nearly all actives have a fitted effect of over 20% in size
# Conditions: AmpC nitrocefin hydrolysis, absorbance 480 nm, 0.0001% Triton; series mostly up to 57.1 µM
# Experimental: NIH Molecular Libraries Probe Production Network [MLPCN] NIH Chemical Genomics Center [NCGC] Assay Provider: Professor Brian Shoichet, UCSF Assay Overview: This aggregation profiling approach exploits the sensitivity of aggregate formation to detergent. Inhibition of b-lactamase is measured in the presence and absence of 0.01% Triton X-100. This particular assay had the prescence of 0.01% Triton X-100. See Pubchem assay "Promiscuous and Specific Inhibitors of AmpC Beta-Lactamase (assay without detergent)" for related screen. Compounds that inhibit only in the absence of detergent are considered likely promiscuous aggregators. A screen of 1,030 compounds was performed in Brian Shoichet's lab in 96-well format. AmpC activity was measured by following the absorbance at 480 nm. Nitrocefin is a chromogenic substrate: while nitrocefin is yellow (lmax 390 nm), the product of its hydrolysis is red (lmax 486 nm, 17,000 M-1). AmpC beta lactamase was provided by Shoichet Lab, UCSF.
# Buffer: 20 mM phosphate buffer, pH 7.0 Triton X-100: No Detergent screen: 0.0001%, Detergent screen: 0.01%. Reagents/Controls: Buffer in columns 3 and 4 as negative control (no enzyme). 5.3 nM AmpC in columns 1, 2, 5-48. Titration of UCSF compound 9 control (from 10 mM, then 1:2) pin-transferred to column 2. Column 1 is neutral (100% activity). Assay Steps: Six uL of reagents were dispensed to 1536-well Greiner black clear bottom plates. Compounds and controls (23 nL) were transferred via Kalypsys PinTool. The plates were incubated for 15 min at room temperature, and then 2 uL of 800 uM solution of nitrocefin was added to start the reaction. The plates were immediately transferred to and read every 20 seconds for 4 min on ViewLux (Perkin-Elmer) High-throughput CCD imager using 480 nm absorbance protocol. During dispense, reagent bottles were kept submerged into 4 deg C water bath. Keywords: NIH Roadmap, MLSCN, MLI, MLSMR, qHTS, NCGC, AmpC Beta-Lactamase, Aggregation
# Potency is the fitted concentration of half-maximal effect.
# Sequence of Beta-lactamase (Escherichia coli (strain K12)) (P00811 whole entry, looked up): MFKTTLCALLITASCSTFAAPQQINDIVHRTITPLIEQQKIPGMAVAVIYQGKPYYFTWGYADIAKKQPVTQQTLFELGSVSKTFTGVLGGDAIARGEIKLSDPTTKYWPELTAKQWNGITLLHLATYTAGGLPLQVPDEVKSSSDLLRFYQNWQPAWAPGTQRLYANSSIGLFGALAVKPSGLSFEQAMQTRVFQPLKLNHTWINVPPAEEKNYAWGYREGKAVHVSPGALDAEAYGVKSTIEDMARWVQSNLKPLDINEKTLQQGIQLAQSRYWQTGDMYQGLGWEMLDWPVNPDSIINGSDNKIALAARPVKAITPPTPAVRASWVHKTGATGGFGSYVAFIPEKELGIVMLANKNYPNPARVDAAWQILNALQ
row,Structure (SMILES),Potency
1,CSc1ccccc1NC(=O)C(C)N1C(=O)c2ccccc2S1(=O)=O (configuration not stated),inactive
2,CCN(CC)S(=O)(=O)c1ccc2nc(COC(=O)c3n[nH]c4ccccc34)[nH]c2c1,22.4 µM (active)
3,Cc1csc(=O)n1CC(=O)Nc1ccc(S(C)(=O)=O)cc1,inactive
4,O=C(CSc1nnc(-c2ccncc2)n1C1CCCCC1)Nc1ccccc1,inactive
5,Cc1cc(C(=O)N/N=C/c2ccc(O)c([N+](=O)[O-])c2)c(C)n1-c1ccc(F)cc1,17.8 µM (active)
6,CCCOC(=O)c1[nH]c2c(c1C)C(=O)CC(c1cc(OC)c(OC)c(OC)c1)C2 (configuration not stated),2.51 µM (active)
7,COc1ccc(C(=O)NCC2CCCN2S(=O)(=O)c2cccs2)cc1OC (configuration not stated),inactive
8,Cc1ccc(CCC(=O)Nc2ncc(Cc3cc(Cl)ccc3Cl)s2)o1,20 µM (active)
9,Clc1cccc(CN2COc3c(cc(Cl)c4cccnc34)C2)c1,35.5 µM (active)
10,Cn1cccc1Cc1nnc(SCC(=O)NCc2ccc3c(c2)OCO3)n1CCc1ccccc1,inactive
11,COc1ccc(NS(=O)(=O)c2cc(NC(=O)CC(=O)c3ccc([N+](=O)[O-])cc3)ccc2C)cc1,15.8 µM (active)
12,Cc1nn(CC(=O)NCC2CCCO2)c(=O)c2cc3ccccc3n12 (configuration not stated),inactive
13,Cn1c(=O)c2c(nc(NCCNC(=O)c3ccco3)n2Cc2ccccc2F)n(C)c1=O,inactive
14,COc1ccccc1C(=O)COC(=O)COc1ccc(C#N)cc1,inactive
15,CCC(C)Cn1c(O)cc2nn(-c3nc4ccccc4s3)c(=O)c-2c1C (configuration not stated),17.8 µM (active)
16,Cc1cc(C)c(OCCN2CC(C)OC(C)C2)c(Br)c1 (configuration not stated),inactive
17,CCNC(=O)NC(=O)C(C)OC(=O)C1CCN(S(=O)(=O)c2ccccc2F)CC1 (configuration not stated),inactive
18,O=C(NC1CC1)C1=C[C@H](c2c[nH]c3ccccc23)C[C@H](OCc2ccc(CO)cc2)O1,inactive
19,COc1ccccc1CCNC(=O)C(=O)NCCC1CCCCN1S(=O)(=O)c1cccs1 (configuration not stated),inactive
20,CCOC1CS(=O)(=O)CC1OCC (configuration not stated),inactive
21,O=C(Cc1ccccc1)NCC1OCCc2ccccc21 (configuration not stated),inactive
22,Cn1c2c(c(=O)n(C)c1=O)CN(Cc1ccco1)CN2,inactive
23,CCC(CC)C(=O)N1CC(=O)Nc2ccc(Br)cc2C1c1ccccc1 (configuration not stated),0.891 µM (active)

row,Structure (SMILES),Potency
1,COCCN(CCOC)S(=O)(=O)c1ccc(/C(O)=C(\C#N)c2nc3ccccc3[nH]2)cc1,inactive
2,Cc1nc(N2CCCC2C(=O)O)c2oc3ccccc3c2n1 (configuration not stated),inactive
3,COC(=O)C1(C)NC(c2ccc(F)cc2)C2C(=O)N(c3ccccc3)C(=O)C21 (configuration not stated),inactive
4,Cc1ccc(Sc2cc(N3CCOCC3)nc(-c3ccccc3)n2)cc1,inactive
5,COc1ccc(C)cc1Nc1nc(C)nc2c1oc1ccccc12,inactive
6,CC(C)CCN1NC2(CCC(C)CC2)NC1=S (configuration not stated),inactive
7,CC(NC(=O)COC(=O)c1cc(=O)[nH]c2ccccc12)c1ccccc1 (configuration not stated),inactive
8,Cc1csc(=O)n1CC(=O)OCC(=O)N(CC(C)C)c1c(N)n(Cc2ccccc2)c(=O)[nH]c1=O,inactive
9,O=C(NCC(c1ccco1)N1CCc2ccccc21)c1cccc(F)c1 (configuration not stated),inactive
10,CCC1Oc2ccccc2N(CC(=O)NCCCN2CCN(CC)CC2)C1=O (configuration not stated),inactive
11,Cc1cc(=O)[nH]c(SCc2cc(Cl)ccc2OC(F)F)n1,inactive
12,CCc1ccc(-n2c(=S)sc3c(=O)n(-c4ccccc4OC)c(=S)[nH]c32)cc1,inactive
13,Cc1ccc(S(=O)(=O)N(CC(=O)NCc2ccco2)c2ccccc2C)cc1,inactive
14,COc1ccc(C2CC(c3ccc(C)cc3)Nc3ncnn32)cc1 (configuration not stated),inactive
15,Cc1cc(C)cc(C(=O)NC2C(=O)N3C(C(=O)O)=C(CSc4nnc(C)s4)CSC23)c1 (configuration not stated),inactive
16,COCCn1c(CN(Cc2ccccc2)Cc2ccccc2)nc2c1c(=O)n(C)c(=O)n2C,inactive
17,Cc1cc2ccccn2c1C(C[N+](=O)[O-])c1c(F)cccc1Cl (configuration not stated),inactive
18,CC(=NCc1ccco1)c1c(C(F)(F)F)[nH]n(-c2nc3ccccc3s2)c1=O,inactive
19,O=C1OC(NC(=O)c2ccccc2)C(N2CCOCC2)=C1Cl (configuration not stated),inactive
20,COCCNC(=O)Cn1cc2c(n1)CCCCC2,inactive
21,c1csc(-c2nnc(COc3ccc4c(c3)OCO4)o2)c1,inactive
22,CCOC(=O)c1sc(NC(=O)CSc2n[nH]c(CC)n2)nc1C,inactive
23,N/C(=N\S(=O)(=O)c1ccc(Cl)cc1)N1CCOCC1,inactive

row,Structure (SMILES),Potency
1,COc1ccc(CC(=O)N[C@@H]2c3cc(OC)c(OC)cc3C[C@H]2OCc2ccccc2)cc1,inactive
2,CCOc1ccc(CN2CCNC(=O)C2CC(=O)NCCCC2CCCC2)cc1 (configuration not stated),inactive
3,O=[N+]([O-])c1ccc(N2CCN(S(=O)(=O)c3ccccc3)CC2)cc1N1CCc2ccccc2C1,inactive
4,O=C(CCN1C(=O)C2C3CCC(C3)C2C1=O)Nc1ccc(Cl)cc1Cl (configuration not stated),inactive
5,O=C(NCCc1csc(-c2ccccc2)n1)c1ccccc1F,inactive
6,Clc1ccc(C2CC(c3cccs3)n3ncnc3N2)cc1Cl (configuration not stated),0.708 µM (active)
7,COc1ccccc1C(=O)NCC(=O)OCC(=O)Nc1nnc(-c2ccccc2)o1,inactive
8,Oc1c(CN2CCCC2)cc(COCc2ccccc2)c2cccnc12,inactive
9,Cc1cc2ccccn2c1C(=O)c1cccc(F)c1,inactive
10,Cc1cc(NC(=O)COn2nnc3ccccc32)no1,inactive
11,C/C(CC(C)C)=N\Oc1nc(C)cc(C)n1,inactive
12,Cc1nn(Cc2ccc(Cl)c(Cl)c2)c(C)c1NC(=O)c1cc(C2CC2)on1,10 µM (active)
13,N#C/C(=C(/O)COC(=O)COc1ccc(Cl)cc1)c1nc2ccccc2[nH]1,11.2 µM (active)
14,CCOC(=O)N1CCN(Cc2oc(CO)cc(=O)c2O)CC1,inactive
15,Nc1cc(N)nc(SCC(=O)Nc2cccc(S(=O)(=O)N3CCCCC3)c2)n1,25.1 µM (active)
16,CC(C)CCN1C(=O)c2ccc(C(=O)Nc3cccc(S(N)(=O)=O)c3)cc2C1=O,inactive
17,Cc1cccc(C(C)C)c1NC(=O)COC(=O)C1CC(=O)N(Cc2ccccc2)C1 (configuration not stated),inactive
18,CC(O)c1nc2c(c(=O)n(C)c(=O)n2C)n1C (configuration not stated),inactive
19,C=CC1=C(C(=O)O)N2C(=O)[C@@H](NC(=O)/C(=N\OCC(=O)O)c3csc(N)n3)[C@H]2SC1,2 µM (active)
20,COCCn1c(CN2CCC(Cc3ccccc3)CC2)nc2c1c(=O)n(C)c(=O)n2C,inactive
21,Cc1ccc(N(CC(=O)Nc2cc(C)cc(C)c2)S(=O)(=O)c2cccc3nonc23)cc1,15.8 µM (active)
